Rows were chosen to be rich in hits. Some 0.85% of all compounds tested hit in one or more screens of this group.
C-LANA FP: KSHV C-LANA DNA binding inhibition | inhibition, % at 9 µM | 340,000 compounds, 0.078% hits | MBP-C-LANA/FAM-LBS DNA binding, fluorescence polarization;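 active means highest replicate inhibition at or above 60% at 9 µM, even if other replicates fall short; inactive means all replicates below 60% inhibition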
ZTA DNA inh: ZTA (EBV) inhibition in EBNA-1 counter-screen. AID 2234. 320,000 compounds, 0.15% hits. P03206. ZTA-DNA binding, fluorescence polarization. inhibition, % at 11 µM; in the data active means inhibition above about 33%
EBNA-1 inh: blocks EBNA-1 binding to DNA. 300,000 compounds, 0.34% hits. AID 1950. EBNA-1 DNA binding, fluorescence polarization. inhibition, % at 14.8 µM; in the data active means inhibition above about 28%
Keap1-Nrf2 PPI: Keap1-Nrf2 (human) interaction inhibition | Q14145 | 340,000 compounds, 0.15% hits | Keap1 Kelch-Nrf2 peptide fluorescence polarization, 1536-well | AID 504523 | inhibition, % at 9.4 µM; in the data active means inhibition above about 12%;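 further: human Keap1 Kelch domain with fluorescein labeled Nrf2 9mer peptide probe; higher means more block of Keap1 binding to Nrf2 peptide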
Target sequence (Q14145 whole entry, looked up, the tested form may be a part): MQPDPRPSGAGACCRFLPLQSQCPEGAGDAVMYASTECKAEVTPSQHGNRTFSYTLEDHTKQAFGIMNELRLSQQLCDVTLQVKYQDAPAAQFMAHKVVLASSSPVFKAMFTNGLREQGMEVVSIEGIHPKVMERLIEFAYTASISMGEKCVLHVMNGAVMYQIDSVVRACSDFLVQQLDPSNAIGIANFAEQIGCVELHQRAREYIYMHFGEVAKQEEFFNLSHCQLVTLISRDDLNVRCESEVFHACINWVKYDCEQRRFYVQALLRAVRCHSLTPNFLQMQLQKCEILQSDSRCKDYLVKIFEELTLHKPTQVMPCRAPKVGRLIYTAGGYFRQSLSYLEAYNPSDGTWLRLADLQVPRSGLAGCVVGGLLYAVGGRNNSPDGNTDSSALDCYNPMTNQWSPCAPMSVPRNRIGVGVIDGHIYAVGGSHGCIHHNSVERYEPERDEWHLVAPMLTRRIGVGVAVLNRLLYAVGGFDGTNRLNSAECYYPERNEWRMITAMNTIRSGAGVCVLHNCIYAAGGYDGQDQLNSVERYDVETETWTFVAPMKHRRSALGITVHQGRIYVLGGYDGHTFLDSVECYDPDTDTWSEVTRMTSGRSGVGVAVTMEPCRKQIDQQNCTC
eLon inh: inhibits E. coli Lon protease. purified E. coli Lon protease, fluorescence polarization. 360,000 compounds, 0.42% hits. inhibition, % at 7.94 µM; in the data active means inhibition above about 13%, passing the limit was not always enough
DNA intercal 2: counter-screen for C-LANA inhibitors: DNA intercalators; shares compounds with C-LANA FP; Acridine orange-DNA displacement, fluorescence polarization; AC50, µM (series often up to 35 µM); 20 tested, under 10 active;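 active means signal drop with an AC50 no more than ten times the top valid dose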
Keap1 TSA: binders of human Keap1 Kelch domain; shares compounds with Keap1-Nrf2 PPI; Keap1 Kelch thermal shift, delta Tm; stronger effect = higher value; max delta Tm, degrees C; 400 compounds, 8% hits; AID 651823; in the data active means max delta Tm above about 0.48 degrees C
Dye-only ctr: dye artifact in Keap1 thermal shift counter-screen; shares compounds with Keap1-Nrf2 PPI; Sypro Orange dye-only thermal melt, no protein, delta Tm; top dose 26 µM; delta Tm, degrees C (test concentration not listed); 140 tested, under 10 active; AID 651858;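 active means at highest dose tested, delta Tm positive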
E coli Lon conf: confirmation of E. coli Lon protease inhibitors; shares compounds with eLon inh; inhibition, % at 7.94 µM; 1,400 compounds, 31% hits; AID 602230; purified E. coli Lon, fluorescence polarization; in the data active means inhibition above about 16%
Numbers stand for hits; – = inactive; · = no result shown; + = active, no number.

SMILES	C-LANA FP	ZTA DNA inh	EBNA-1 inh	Keap1-Nrf2 PPI	eLon inh	Keap1 TSA	others
O=C1/C(=C/C=C/c2ccco2)SC(=S)N1NS(=O)(=O)c1ccccc1	110	70	44	28	–	1.3
Clc1ccc(-c2nnc3sc(-c4ccc(Br)o4)nn23)cc1	107	–	–	–	–	·	DNA intercal 2=–
O=C1Nc2ccccc2C1=Nc1ccc2[nH]c3ccccc3c2c1	–	·	·	–	–	·
O=c1cc(CN2CCc3ccccc32)nc2sccn12	–	–	–	–	–	·
O=C(CCC(=O)c1cccs1)OCc1ccc([N+](=O)[O-])cc1	–	–	·	–	–	·
Cc1ccccc1N1C(=O)c2cccc3c(N(C)CCO)ccc(c23)C1=O	–	–	–	14	124	–	E coli Lon conf=84
C[C@@H]1CN([C@H](C)CO)S(=O)(=O)c2ccc(C#Cc3ccccc3)cc2O[C@H]1CN(C)C(=O)Nc1ccc2c(c1)OCO2	·	·	·	·	–	·
Cc1nc2ccccc2n2c(O)c(CC(=O)O)cc12	–	–	–	22	148	0.46	E coli Lon conf=119
OC(CN1CCNCC1)Cn1ccc2ccccc21 (centres undefined)	·	–	–	·	·	·
COc1cccc(CNC(=O)C2CCCN(S(=O)(=O)c3ccc4c(c3)C(C)(C)C(=O)N4C)C2)c1 (centres undefined)	–	–	–	–	–	·
CCCc1nc2nc(C)c(NS(=O)(=O)c3ccc(C(C)(C)C)cc3)c(=O)n2[nH]1	–	–	–	–	–	·
CC1(O)CC2CC1C(C(=O)O)C2C(=O)O (centres undefined)	–	·	·	–	–	·
C=CCOC(=O)C1=C[C@H](c2csc3ccccc23)C[C@H](OCc2ccc(CO)cc2)O1	–	–	–	17	–	–	Dye-only ctr=–
O=C(NC1CCN(C(=S)Nc2ccccc2)CC1)C1CCCCC1	–	–	–	–	–	·
CC1(C)CC(=O)C2=C(C1)OC(N)=C(C#N)[C@@H]2c1ccccc1[N+](=O)[O-]	–	–	–	39	53	–	Dye-only ctr=–;E coli Lon conf=–
COCCNc1nnc(SCC(=O)NC2CCCCC2)s1	–	–	·	–	–	·
C=C(C)CN(CC)c1nc(N)c2c(N)nc3c(c2c1C#N)CC(=O)N3C12CC3CC(CC(C3)C1)C2	–	–	–	–	–	·
O=C(NCC(=O)N(c1ccccc1F)C(C(=O)NC1CCCC1)c1cccnc1)c1ccco1 (centres undefined)	–	–	–	–	–	·
CC(C)=CCc1cc2c(=O)c3c(O)c4c(cc3oc2c(O)c1O)OC(C)C4(C)C (centres undefined)	·	–	–	·	·	·
Cc1ccc(C(C)C)c(OCC(=O)NN=C2CCCC(=O)C2)c1	–	·	·	–	42.9	·	E coli Lon conf=–
O=c1cc(CN2CCCc3ccccc32)nc2sccn12	–	–	–	58	39	–	E coli Lon conf=86
COc1ccc(N2CCN(c3ccc(C(=O)O)cc3[N+](=O)[O-])CC2)cc1	–	–	–	–	–	·
O=C(COC(=O)c1ccccc1O)NCCc1c[nH]c2ccccc12	–	·	·	–	–	·
C/C(=N\Nc1ccc(S(=O)(=O)N2CCCCC2)cn1)c1ccc(O)cc1	–	–	·	–	–	·
O=C(NC1CCSc2ccccc21)c1ccc(Cl)c(S(=O)(=O)N2CCOCC2)c1 (centres undefined)	–	–	–	–	–	·
SMILES	C-LANA FP	ZTA DNA inh	EBNA-1 inh	Keap1-Nrf2 PPI	eLon inh	Keap1 TSA	others
CC1Cc2ccccc2C(CCc2ccccc2)=N1 (centres undefined)	–	–	–	–	–	·
COc1ccc(C(=O)c2ccsc2N)cc1	–	–	–	14	90	–	E coli Lon conf=–
O=CNCc1nc2ccccc2n1CCc1ccccc1	–	–	–	–	–	·
N#CC1=C(N)Oc2ccc3ccc(O)cc3c2C1c1ccsc1 (centres undefined)	87	·	·	17	+	–	E coli Lon conf=+
CCOC(=O)C1=C(C)NC2=C(C(=O)C(C(=O)OCC)C(c3ccco3)C2)C1c1ccccn1 (centres undefined)	–	–	–	–	44.4	·	E coli Lon conf=–
CCN1CCN(S(=O)(=O)c2ccc(Cl)c(C(=O)NC3CCCCC3)c2)CC1	–	–	–	–	–	·
O=C1/C(=C/c2cccs2)SC(=S)N1NS(=O)(=O)c1ccccc1	–	–	–	–	–	·
COc1ccc(CC(=O)NNc2ncnc3c2cnn3-c2ccccc2)cc1	–	–	–	–	–	·
CN(C)CCP(=O)(c1ccccc1)c1ccccc1	–	–	–	–	–	·
N=c1c(C(=O)NCc2ccc(F)cc2)cc2c(=O)n3ccccc3nc2n1Cc1cccnc1	–	–	–	13	–	–	Dye-only ctr=–
O=S(=O)(Nc1cccc(S(=O)(=O)N2CCCC2)c1)c1ccc(Cl)cc1	–	·	·	–	101	·	E coli Lon conf=–
CN(C)CCN(C)Cc1c2ccccc2c(CN(C)CCN(C)C)c2ccccc12	–	–	–	19	125	–	Dye-only ctr=–;E coli Lon conf=47
COc1ccc(CC(=O)N2CCN(c3cccc(C)c3C)CC2)cc1	–	–	–	–	–	·
COc1cccc(/C=C/C(=O)OCC(=O)NC(=O)NC2CCCC2)c1	–	–	·	36	–	–	Dye-only ctr=–
O=C1c2ccccc2-c2onc3ccc(Oc4ccccc4)c1c23	–	–	–	56	–	–	Dye-only ctr=–
CCOC(=O)c1cc2c(ccn2C)n1CC(=O)N1CCC(Cc2ccccc2)CC1	–	–	–	–	20	·	E coli Lon conf=–
COCCCNc1nc(N)c([N+](=O)[O-])c(Nc2cc(OC)ccc2OC)n1	–	–	–	38	–	–
CCOC(=O)C1CCN(C(=O)c2ccc(S(=O)(=O)Nc3ccccc3Cl)cc2)CC1	–	·	·	–	–	·
C[C@@H]1CCCCO[C@@H](CN(C)C(=O)CCCN(C)C)[C@@H](C)CN([C@H](C)CO)C(=O)c2cc(N(C)C)ccc2O1	·	·	·	·	–	·
O=C(O)c1cc(N2N=C(C(F)(F)F)/C(=C/C=C/c3ccco3)C2=O)ccc1Cl	113	·	·	21	28	0.68	DNA intercal 2=–;E coli Lon conf=–
CCOc1ccccc1C=C1SC(=S)NC1=O	–	·	·	37	–	–
CN(C)S(=O)(=O)c1cc(C(=O)NC2CCSc3ccccc32)ccc1Cl (centres undefined)	·	·	·	·	·	·	DNA intercal 2=–
COc1ccc(-c2cc(C(F)(F)F)c3c(N)c(C(=O)NCCSC)sc3n2)cc1	–	–	–	29	–	–	DNA intercal 2=–;Dye-only ctr=–
O=C(NCc1cccc(Br)c1)C1CC2Cn3c(nc4ccccc43)C2N1c1ccccc1 (centres undefined)	–	–	–	–	–	·
COC(=O)c1ccccc1NC1=C/C(=N\S(=O)(=O)c2ccc(C(=O)O)cc2)c2ccccc2C1=O	–	–	–	14	–	1.4	Dye-only ctr=8.1
Cc1ccc(S(=O)(=O)NCC(=O)OCC(=O)Nc2ccc3c(c2)OCCO3)cc1	–	–	·	32	–	–	Dye-only ctr=–

Bioassay records as filed in PubChem BioAssay.
